Data from the supplement of paper PMC8728848.
About 410 targets per protein were measured; listed, in parts, are those with the strongest signals and a random draw of the rest.

What was measured:
Assay in all cases: glycan array binding signal (z-score within array); higher = stronger binding
Conditions in all cases: glycan notation: IUPAC condensed, linker removed
[1] = molecular target: Fuc(a1-2)Gal(b1-3)GlcNAc(b1-2)Man(a1-3)[Fuc(a1-2)Gal(b1-3)GlcNAc(b1-2)Man(a1-6)]Man(b1-4)GlcNAc(b1-4)GlcNAc
Summary of the method: (§1)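 Arrays were curated from the Consortium for Functional Glycomics database, 3228 in total, and kept only where the protein sequence was available. Binding is expressed as a within-array Z-score. This score was averaged across arrays of the same protein sequence at different concentrations or buffers and across linkers, and negative values can be read as non-binding.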

[2] = molecular target: Fuc(a1-2)Gal(b1-3)GlcNAc(b1-3)[Neu5Ac(a2-6)Gal(b1-4)GlcNAc(b1-6)]Gal(b1-4)Glc
Summary of the method: as §1

[3] = molecular target: Fuc(a1-2)Gal(b1-3)[Fuc(a1-4)]GlcNAc(b1-3)[Gal(b1-4)GlcNAc(b1-6)]Gal(b1-4)Glc
Summary of the method: as §1

[4] = molecular target: Fuc(a1-2)[Gal(a1-3)]Gal(b1-3)GlcNAc(b1-2)Man(a1-3)[Fuc(a1-2)[Gal(a1-3)]Gal(b1-3)GlcNAc(b1-2)Man(a1-6)]Man(b1-4)GlcNAc(b1-4)[Fuc(a1-6)]GlcNAc
Summary of the method: as §1

[5] = molecular target: Fuc(a1-2)[Gal(a1-3)]Gal(b1-3)GlcNAc(b1-6)GalNAc
Summary of the method: as §1

[6] = molecular target: Fuc(a1-2)[GalNAc(a1-3)]Gal(b1-4)GlcNAc(b1-2)Man(a1-3)[Fuc(a1-2)[GalNAc(a1-3)]Gal(b1-4)GlcNAc(b1-2)Man(a1-6)]Man(b1-4)GlcNAc(b1-4)GlcNAc
Summary of the method: as §1

[7] = molecular target: Fuc(a1-3)[Gal3S(b1-4)]GlcNAc
Summary of the method: as §1

[8] = molecular target: Fuc(a1-3)[Gal3S(b1-4)]GlcNAc6S
Summary of the method: as §1

[9] = molecular target: Gal(a1-3)Gal(b1-4)GlcNAc(b1-3)GalNAc
Summary of the method: as §1

[10] = molecular target: Gal(a1-3)Gal(b1-4)[Fuc(a1-3)]GlcNAc(b1-2)Man(a1-3)[Gal(a1-3)Gal(b1-4)[Fuc(a1-3)]GlcNAc(b1-2)Man(a1-6)]Man(b1-4)GlcNAc(b1-4)GlcNAc
Summary of the method: as §1

[11] = molecular target: Gal(a1-3)[Gal(a1-4)]Gal(b1-4)GlcNAc
Summary of the method: as §1

Gal(a1-4)Gal(b1-4)GlcNAc = molecular target: Gal(a1-4)Gal(b1-4)GlcNAc
Summary of the method: as §1

[12] = molecular target: Gal(a1-4)Gal(b1-4)GlcNAc(b1-2)Man(a1-3)[Gal(a1-4)Gal(b1-4)GlcNAc(b1-2)Man(a1-6)]Man(b1-4)GlcNAc(b1-4)GlcNAc
Summary of the method: as §1

[13] = molecular target: Gal(b1-3)GlcNAc(b1-2)Man(a1-3)[GlcNAc(b1-4)][Gal(b1-3)GlcNAc(b1-2)Man(a1-6)]Man(b1-4)GlcNAc(b1-4)GlcNAc
Summary of the method: as §1

[14] = molecular target: Gal(b1-3)GlcNAc(b1-3)Gal(b1-4)Glc
Summary of the method: as §1

[15] = molecular target: Gal(b1-3)GlcNAc(b1-3)Gal(b1-4)[Fuc(a1-3)]GlcNAc
Summary of the method: as §1

[16] = molecular target: Gal(b1-3)[Fuc(a1-4)]GlcNAc(b1-6)GalNAc
Summary of the method: as §1

[17] = molecular target: Gal(b1-3)[GlcNAc(b1-6)]GalNAc
Summary of the method: as §1

[18] = molecular target: Gal(b1-3)[Neu5Ac(a2-6)]GalNAc
Summary of the method: as §1

[19] = molecular target: Gal(b1-4)GlcNAc(b1-2)[Gal(b1-4)GlcNAc(b1-6)]Man(a1-6)[Gal(b1-4)GlcNAc(b1-2)Man(a1-3)]Man(b1-4)GlcNAc(b1-4)[Fuc(a1-6)]GlcNAc
Summary of the method: as §1

[20] = molecular target: Gal(b1-4)GlcNAc(b1-3)Gal(b1-4)GlcNAc(b1-2)[Gal(b1-4)GlcNAc(b1-3)Gal(b1-4)GlcNAc(b1-6)]Man(a1-6)[Gal(b1-4)GlcNAc(b1-3)Gal(b1-4)GlcNAc(b1-2)Man(a1-3)]Man(b1-4)GlcNAc(b1-4)[Fuc(a1-6)]GlcNAc
Summary of the method: as §1

[21] = molecular target: Gal(b1-4)GlcNAc(b1-3)Gal(b1-4)GlcNAc(b1-3)Gal(b1-4)GlcNAc(b1-3)Gal(b1-4)GlcNAc(b1-2)Man(a1-3)[Gal(b1-4)GlcNAc(b1-3)Gal(b1-4)GlcNAc(b1-3)Gal(b1-4)GlcNAc(b1-3)Gal(b1-4)GlcNAc(b1-2)Man(a1-6)]Man(b1-4)GlcNAc(b1-4)[Fuc(a1-6)]GlcNAc
Summary of the method: as §1

Gal3S(b1-3)GlcNAc = molecular target: Gal3S(b1-3)GlcNAc
Summary of the method: as §1

[22] = molecular target: Gal3S(b1-4)[Fuc(a1-3)]GlcNAc
Summary of the method: as §1

Glc(b1-4)Glc = molecular target: Glc(b1-4)Glc
Summary of the method: as §1

[23] = molecular target: GlcNAc(a1-4)Gal(b1-4)GlcNAc(b1-3)Gal(b1-4)[Fuc(a1-3)]GlcNAc(b1-3)Gal(b1-4)[Fuc(a1-3)]GlcNAc
Summary of the method: as §1

[24] = molecular target: GlcNAc(b1-2)Gal(b1-3)GalNAc
Summary of the method: as §1

[25] = molecular target: GlcNAc(b1-2)Man(a1-3)[GlcNAc(b1-2)Man(a1-6)]Man(b1-4)GlcNAc(b1-4)GlcNAc
Summary of the method: as §1

[26] = molecular target: GlcNAc(b1-2)[GlcNAc(b1-4)]Man(a1-3)[GlcNAc(b1-4)][GlcNAc(b1-2)[GlcNAc(b1-6)]Man(a1-6)]Man(b1-4)GlcNAc(b1-4)[Fuc(a1-6)]GlcNAc
Summary of the method: as §1

[27] = molecular target: GlcNAc(b1-3)Gal(b1-4)GlcNAc(b1-3)Gal(b1-4)GlcNAc(b1-2)Man(a1-3)[GlcNAc(b1-3)Gal(b1-4)GlcNAc(b1-3)Gal(b1-4)GlcNAc(b1-2)Man(a1-6)]Man(b1-4)GlcNAc(b1-4)GlcNAc
Summary of the method: as §1

[28] = molecular target: GlcNAc(b1-3)Gal(b1-4)GlcNAc(b1-3)Gal(b1-4)GlcNAc(b1-3)Gal(b1-4)GlcNAc(b1-2)[GlcNAc(b1-3)Gal(b1-4)GlcNAc(b1-3)Gal(b1-4)GlcNAc(b1-3)Gal(b1-4)GlcNAc(b1-6)]Man(a1-6)[GlcNAc(b1-3)Gal(b1-4)GlcNAc(b1-3)Gal(b1-4)GlcNAc(b1-3)Gal(b1-4)GlcNAc(b1-2)Man(a1-3)]Man(b1-4)GlcNAc(b1-4)[Fuc(a1-6)]GlcNAc
Summary of the method: as §1

[29] = molecular target: GlcNAc(b1-4)GlcNAc(b1-4)GlcNAc(b1-4)GlcNAc(b1-4)GlcNAc
Summary of the method: as §1

[30] = molecular target: Man(a1-3)[Man(a1-6)]Man(b1-4)GlcNAc(b1-4)GlcNAc
Summary of the method: as §1

[31] = molecular target: Neu5Ac(a2-3)Gal(b1-3)[GlcNAc(b1-6)]GalNAc
Summary of the method: as §1

Neu5Ac(a2-3)Gal(b1-4)Glc = molecular target: Neu5Ac(a2-3)Gal(b1-4)Glc
Summary of the method: as §1

[32] = molecular target: Neu5Ac(a2-3)Gal(b1-4)GlcNAc(b1-2)Man
Summary of the method: as §1

[33] = molecular target: Neu5Ac(a2-3)Gal(b1-4)GlcNAc(b1-6)[Neu5Ac(a2-3)Gal(b1-3)]GalNAc
Summary of the method: as §1

[34] = molecular target: Neu5Ac(a2-3)Gal(b1-4)[Fuc(a1-3)]GlcNAc(b1-3)GalNAc
Summary of the method: as §1

[35] = molecular target: Neu5Ac(a2-6)Gal(b1-4)GlcNAc(b1-2)Man(a1-6)[Gal(b1-4)GlcNAc(b1-2)Man(a1-3)]Man(b1-4)GlcNAc(b1-4)GlcNAc
Summary of the method: as §1

[36] = molecular target: Neu5Ac(a2-6)Gal(b1-4)GlcNAc(b1-3)Gal(b1-3)GlcNAc
Summary of the method: as §1

[37] = molecular target: Neu5Ac(b2-6)Gal(b1-4)GlcNAc
Summary of the method: as §1

B1: GS7807I-bvu-563-22-563 (Bacteroides vulgatus) (protein)
chain: IFSSCTDDFEKLNTSNIQVDPADLPFAAQCTEPMTYCYPPQQNMFQFWTNLTIDLYGGYFMTPNGNFTNGDMGENRGHSGGMYENYYLHIFNNTRRIIAQCDASGERGLSGVMRIVQAYGTLMTTDAYGPIPYSSILSGENEVYFEFDSQKDLYKAMLEDLSTAITDISAMGADEIAKLKSFDCWCNGDKDLWVKIANTMKLRMALRLSKRETEAGNAGMNLKAIATEAAQNTLATVNKDILIDKSLENEMWLMFNWGDCGFNANLVTIMSGTKDPRQPLYMTLNTGDIKNEAGTTTVAANSQYLGIRFASGLPAKPNSWGNFSGWIQGNNGSSYSMPLPIMKAAEAYFLLAEAKLRWDIGSESVKNLYENGIRVSMTNELAYRGAYAGIKEYPEGAVDAYINGTSTQIDYTDPIKAELSTPAVNKLSVKWDESASNEEKLERIITQKWLALFPLSTEGWAEQRRTGYPRFFPAFVNESNGAVNTEEGVRRVIYSSQAYDANAKGVEGGIKLLDEENSSKFGISGDKGGTHLWWDNADKGNF
glycan array binding signal (z-score) [1]: 4.25
glycan array binding signal (z-score) [2]: -0.639
glycan array binding signal (z-score) [3]: -0.806
glycan array binding signal (z-score) [4]: -0.026
glycan array binding signal (z-score) [5]: 0.231
glycan array binding signal (z-score) [6]: 0.159
glycan array binding signal (z-score) [7]: 0.384
glycan array binding signal (z-score) [8]: 0.755
glycan array binding signal (z-score) [9]: -1.06
glycan array binding signal (z-score) [10]: 3.63
glycan array binding signal (z-score) [11]: 0.09
glycan array binding signal (z-score) (Gal(a1-4)Gal(b1-4)GlcNAc): 0.073
glycan array binding signal (z-score) [12]: 2.76
glycan array binding signal (z-score) [13]: 3.75
glycan array binding signal (z-score) [14]: -1.02
glycan array binding signal (z-score) [15]: -0.396
glycan array binding signal (z-score) [16]: -0.343
glycan array binding signal (z-score) [17]: -0.484
glycan array binding signal (z-score) [18]: 0.238
glycan array binding signal (z-score) [19]: -0.297
glycan array binding signal (z-score) [20]: 2.61
glycan array binding signal (z-score) [21]: 3.21
glycan array binding signal (z-score) (Gal3S(b1-3)GlcNAc): 1.03
glycan array binding signal (z-score) [22]: 0.875
glycan array binding signal (z-score) (Glc(b1-4)Glc): -0.567
glycan array binding signal (z-score) [23]: 2.71
glycan array binding signal (z-score) [24]: 0.388
glycan array binding signal (z-score) [25]: -0.694
glycan array binding signal (z-score) [26]: -1.04
glycan array binding signal (z-score) [27]: 2.79
glycan array binding signal (z-score) [28]: 3.79
glycan array binding signal (z-score) [29]: -0.951
glycan array binding signal (z-score) [30]: -0.233
glycan array binding signal (z-score) [31]: 0.671
glycan array binding signal (z-score) (Neu5Ac(a2-3)Gal(b1-4)Glc): 0.689
glycan array binding signal (z-score) [32]: 2.84
glycan array binding signal (z-score) [33]: -0.221
glycan array binding signal (z-score) [34]: 5.03
glycan array binding signal (z-score) [35]: 1.71
glycan array binding signal (z-score) [36]: -0.945
glycan array binding signal (z-score) [37]: -0.47
